# Data from PubChem BioAssay (NCATS).
# Inconclusive results are not listed. A call without a number means that no potency is given here. A structure can be active in one record and inactive in another. The source made the active and inactive calls. The call rests on the fitted dose curve; in most records, active means well fitted inhibition curve with a large enough effect; inconclusive means small, poorly fitted or top-dose-only effect; inactive means flat fitted curve, though single readings scatter.
# Molecular target: Voltage-gated inwardly rectifying potassium channel KCNH2 (Homo sapiens) (UniProt Q12809)
# Sequence (Q12809 whole entry, looked up): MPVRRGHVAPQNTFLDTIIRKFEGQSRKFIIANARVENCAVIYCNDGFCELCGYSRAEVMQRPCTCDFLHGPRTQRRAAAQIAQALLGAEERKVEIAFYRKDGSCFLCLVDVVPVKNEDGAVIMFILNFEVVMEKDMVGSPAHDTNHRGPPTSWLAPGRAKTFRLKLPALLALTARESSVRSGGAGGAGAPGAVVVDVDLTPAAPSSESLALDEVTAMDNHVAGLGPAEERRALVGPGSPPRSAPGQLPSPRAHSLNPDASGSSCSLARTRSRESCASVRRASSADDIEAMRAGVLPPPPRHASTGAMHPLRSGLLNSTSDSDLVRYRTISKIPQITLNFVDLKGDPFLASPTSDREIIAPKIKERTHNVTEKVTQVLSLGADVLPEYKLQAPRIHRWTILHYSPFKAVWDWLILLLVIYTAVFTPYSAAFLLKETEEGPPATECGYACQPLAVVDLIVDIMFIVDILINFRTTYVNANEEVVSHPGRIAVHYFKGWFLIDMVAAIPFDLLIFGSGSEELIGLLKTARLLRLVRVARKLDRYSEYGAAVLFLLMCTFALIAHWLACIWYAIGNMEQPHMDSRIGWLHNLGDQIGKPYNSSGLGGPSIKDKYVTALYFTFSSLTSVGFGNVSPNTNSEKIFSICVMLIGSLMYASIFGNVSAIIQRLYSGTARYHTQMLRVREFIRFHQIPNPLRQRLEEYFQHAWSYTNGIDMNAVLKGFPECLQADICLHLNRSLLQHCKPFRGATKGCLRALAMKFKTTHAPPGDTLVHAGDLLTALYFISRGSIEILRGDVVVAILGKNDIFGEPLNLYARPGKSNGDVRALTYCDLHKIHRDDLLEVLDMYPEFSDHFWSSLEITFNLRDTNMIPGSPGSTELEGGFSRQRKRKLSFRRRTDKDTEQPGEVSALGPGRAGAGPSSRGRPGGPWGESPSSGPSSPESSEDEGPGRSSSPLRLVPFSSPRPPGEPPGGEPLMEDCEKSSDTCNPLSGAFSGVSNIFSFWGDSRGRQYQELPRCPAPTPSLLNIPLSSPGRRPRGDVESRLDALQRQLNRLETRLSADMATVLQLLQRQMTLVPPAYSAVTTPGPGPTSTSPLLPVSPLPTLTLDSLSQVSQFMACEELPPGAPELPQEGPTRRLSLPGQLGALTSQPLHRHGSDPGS
# Experiment: qHTS Assay for Small Molecule Inhibitors of the Human hERG Channel Activity (AID 588834);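 further: lower thallium flux fluorescence means stronger hERG block; nearly all actives have a fitted effect of over 50% in size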
# Settings: U2OS BacMam hERG, FluxOR thallium flux fluorescence; series mostly up to 46.1 µM
# Method in brief: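 U2OS cells transduced with hERG via BacMam (MOI ~100), plated 2000/well, loaded with FluxOR thallium dye, compound ~10 min, then stimulation buffer; fluorescence decrease read kinetically; AC50 from Hill fits.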
# Potency means the concentration at half of the fitted maximal effect.
row,Structure (SMILES),Potency
1,NCCCS(=O)(=O)O,inactive
2,c1ccc2sc(SN3CCOCC3)nc2c1,inactive
3,NC(CCCP(=O)(O)O)C(=O)O (stereo not drawn),inactive
4,O=C(O)c1cc(=O)c2ccccc2[nH]1,inactive
5,Brc1c(Br)c(Br)c2n[nH]nc2c1Br,inactive
6,CN1CCN(c2cc3c(nn2)Oc2ccccc2N3C)CC1,inactive
7,CN(C)CCn1nnnc1SCC1=C(C(=O)O)N2C(=O)[C@@H](NC(=O)Cc3csc(N)n3)[C@H]2SC1,inactive
8,Cc1ccc(O)c(N=Nc2ccccc2)n1,inactive
9,CN(C)[C@@H]1C(=O)C(C(=O)NCN2CCCC2)=C(O)[C@@]2(O)C(=O)C3=C(O)c4c(O)cccc4[C@@](C)(O)C3C[C@@H]12 (stereo partly drawn),inactive
10,CN1CCc2cc(NC(=O)Nc3cccnc3)ccc21,inactive
11,COc1cc(C(O)CO)ccc1OS(=O)(=O)O (stereo not drawn),inactive
12,O=C1NC(O)=NC1(c1ccccc1)c1ccccc1,inactive
13,CC(=O)[C@]1(O)Cc2c(O)c3c(c(O)c2[C@@H](O[C@H]2C[C@H](N)[C@H](O)[C@H](C)O2)C1)C(=O)c1c(O)cccc1C3=O,inactive
14,CCCn1c(=O)c2[nH]c(-c3ccc(OCC(=O)NCCN)cc3)nc2n(CCC)c1=O,inactive
15,N#C/C(=C\c1ccc(O)c(O)c1)C(=O)NCc1ccccc1,12.6 µM (active)
16,COC(=O)[C@H]1[C@H]2C[C@@H]3c4[nH]c5cc(OC)ccc5c4CCN3C[C@H]2C[C@@H](OC(=O)/C=C/c2cc(OC)c(OC)c(OC)c2)[C@@H]1OC,7.94 µM (active)
17,COc1cc2c(CCNC(C)=O)c[nH]c2cc1Cl,inactive
18,Cn1cc(C2=C(c3ccc(Cl)cc3Cl)C(=O)NC2=O)c2ccccc21,2.51 µM (active)
19,OCC1O[C@H](O)C(Cl)C(O)C1O (stereo partly drawn),inactive

row,Structure (SMILES),Potency
1,O=C(O)[C@@H]1C[C@H](C(=O)O)N1,inactive
2,O=C(/C=C/c1ccc(O)cc1)c1ccc(O)cc1O,3.98 µM (active)
3,C=C/C(C)=C/[C@@]1(C)SC(=O)C(C)=C1O,inactive
4,CN(C)c1ccc(C(=C2C=CC(=[N+](C)C)C=C2)c2ccccc2)cc1,7.08 µM (active)
5,CN[C@H](CC(C)C)C(=O)N[C@H]1C(=O)N[C@@H](CC(N)=O)C(=O)N[C@H]2C(=O)N[C@H]3C(=O)N[C@H](C(=O)N[C@H](C(=O)O)c4cc(O)cc(O)c4-c4cc3ccc4O)[C@H](O)c3ccc(c(Cl)c3)Oc3cc2cc(c3O[C@@H]2O[C@H](CO)[C@@H](O)[C@H](O)[C@H]2O[C@H]2C[C@](C)(N)[C@H](O)[C@H](C)O2)Oc2ccc(cc2Cl)[C@H]1O,inactive
6,CCCCCCCCCCCCCCCCCCNC(=O)OCC(COP(=O)([O-])OCC[n+]1ccsc1)OC (stereo not drawn),inactive
7,CC1(C)[C@@H](O[C@H]2O[C@H](C(=O)O)[C@@H](O)[C@H](O)[C@H]2O[C@@H]2O[C@H](C(=O)O)[C@@H](O)[C@H](O)[C@H]2O)CC[C@]2(C)[C@H]3C(=O)C=C4[C@@H]5C[C@@](C)(C(=O)O)CC[C@]5(C)CC[C@@]4(C)[C@]3(C)CC[C@@H]12,inactive
8,N=C(N)SCCc1ccc(CCSC(=N)N)cc1,inactive
9,NCCCCC(=O)O,inactive
10,CC(=O)N[C@H](C(=O)O)C(C)(C)SN=O,inactive
11,Cc1nc2ccccc2n1Cc1ccc(Cl)cc1,inactive
12,O=c1[nH]c2cc(C(F)(F)F)ccc2n1-c1cc(C(F)(F)F)ccc1O,inactive
13,O=C(Nc1ccc(C(=O)O)c(O)c1)c1ccccc1,inactive
14,NCCSSCCN,inactive
15,N#C/C(=C\c1c[nH]c2ccccc12)C(=O)c1ccc(O)c(O)c1,inactive
16,O=C(O)CC1CCCc2ccccc2C1O (stereo not drawn),inactive
17,CCCCCCCCCCCCCCCC(=O)NCC(COP(=O)([O-])OCC[N+](C)(C)C)OCC (stereo not drawn),inactive
18,Fc1cccc(/C=N/N=C/c2cccc(F)c2)c1,inactive
19,CCN1/C(=C/C(C)=O)Sc2ccc(OC)cc21,inactive
